Screens from PubChem.
Shown are actives, neighbours in structure and some others; about 9.4% of the full set was active somewhere.
SMN2 splice enh = SMN2 splice variant enhancement; HEK293 SMN2-luciferase splicing reporter, luminescence, 30-36 h; Potency, µM (top dose mostly 46.1 µM), inactives show top-dose activity change, positive = activation, hits mostly activators; actives 2.8% (n = 210,000); AID 1458; further: % of control where 0% means no effect; nearly all actives have a fitted effect of over 55% in size
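qHTS luciferase splicing reporter: luminescence rises when SMN2 exon 7 is included in transfected HEK293 cells. Compound exposure lasted 30-36 h at 37C, with 4.5 mM final sodium butyrate as control, followed by a ONE-Glo read.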
FLuc counter = inhibits or activates purified firefly luciferase, miR-21 counter-screen | P08659 | purified FLuc, Km substrates, luminescence inhibition | Potency, µM (top dose mostly 57.5 µM), inactives show top-dose activity change, negative = inhibition, most hits filed as inhibitors | actives 6.9% (n = 360,000) | AID 588342;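 further: plate controls were vehicle for no effect and reference inhibitor for full effect; nearly all actives have a fitted effect of over 55% in size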
Target sequence (P08659 whole entry, looked up): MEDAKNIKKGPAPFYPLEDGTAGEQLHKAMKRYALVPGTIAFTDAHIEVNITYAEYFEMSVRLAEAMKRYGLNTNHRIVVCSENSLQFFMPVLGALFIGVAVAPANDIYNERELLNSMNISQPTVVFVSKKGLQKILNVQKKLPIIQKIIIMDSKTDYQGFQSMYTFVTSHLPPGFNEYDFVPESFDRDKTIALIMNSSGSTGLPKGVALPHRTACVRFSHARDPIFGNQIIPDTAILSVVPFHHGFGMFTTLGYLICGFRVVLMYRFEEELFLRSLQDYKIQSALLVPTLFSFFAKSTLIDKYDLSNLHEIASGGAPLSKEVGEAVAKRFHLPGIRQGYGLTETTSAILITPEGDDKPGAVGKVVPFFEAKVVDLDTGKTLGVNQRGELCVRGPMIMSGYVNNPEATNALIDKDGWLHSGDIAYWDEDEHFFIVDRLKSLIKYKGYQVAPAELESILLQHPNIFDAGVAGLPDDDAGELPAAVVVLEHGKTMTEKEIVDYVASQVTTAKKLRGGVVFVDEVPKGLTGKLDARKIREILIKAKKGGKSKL
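Biochemical qHTS of compounds, final roughly 60 µM downward over six points, against 10 nM purified firefly luciferase using Km concentrations of substrates (10 uM D-luciferin, 10 uM ATP) in Tris acetate pH 7.5 buffer; luminescence output.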
Rab9 promoter act = activates the Rab9 promoter; Huh7 Rab9 promoter-luciferase reporter, luminescence, 24 h; Potency, µM (titrated, usually from 9.22 µM), inactives show at the highest dose activation, negative = inhibition, usual class: activators; actives 2.8% (n = 320,000); further: % of control where 0% means no effect; nearly all actives have a fitted effect of over 60% in size
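Rab9 promoter-driven luciferase in stably transfected Huh7 cells; 1500 cells/well rested 2 h, exposed to compound in DMSO for 24 h at 37 °C, 5% CO2. Luminescence read 10 min after adding luciferase reagent at ambient temperature.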
ELG1 genotox = genotoxicity induction in ELG1-luciferase HEK293T cells | HEK293T ELG1-luciferase reporter, luminescence, 16 h | Potency, µM (series often up to 46 µM), for inactives: at the highest dose activity change, positive = activation, most hits filed as activators | actives 1.3% (n = 330,000); further: % of control where 0% means no effect; nearly all actives have a fitted effect of over 60% in size
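After overnight (16 hr) compound treatment at 37 °C, ELG1-luciferase HEK293T cells were lysed with ONE-Glo; luminescence quantified 30 min later at room temperature.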
NPC1 prom act = NPC1 promoter activation | Huh7 NPC1 promoter luciferase reporter, 24 h | Potency, µM (top dose mostly 9.22 µM), without a hit: at the top dose activation, most hits filed as activators | actives 2.4% (n = 320,000) | AID 485313; further: % of control where 0% means no effect; nearly all actives have a fitted effect of over 60% in size
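Stably transfected Huh7 (NPC1 promoter→luciferase), 1500 cells/well in Opti-MEM + 10% FBS, 2 h settle, then compound 24 h at 37 °C. Luminescence after 10 min with Amplite reagent.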
ELG1 repair inh = ELG1-dependent DNA repair inhibition | HEK293T ELG1-luciferase reporter, luminescence, 16 h; DNA damage induced by 5-fluorouridine | actives 2.3% (n = 330,000) | Potency, µM (highest dose often 46.1 µM), for the others: at the highest dose activity change, negative = inhibition, usual class: inhibitors; further: on the % scale 0 is the no-effect control and ±100 the full control effect; nearly all actives have a fitted effect of over 55% in size
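In this reporter screen, reduction of luminescence relative to DMSO vehicle indicated activity. Compounds and 5-fluorouridine were added together to 2,000 cells per well, incubated for 16 hr at 37 °C, then developed with ONE-Glo.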
The depositor's hits bear a star; ? = inconclusive; / = no result given; [ ] = remark or other dose. The call rests on the fitted dose curve; in most records, active means well fitted curve in the direction sought with a large enough effect; inconclusive means small, poorly fitted or top-dose-only effect, or another doubt; inactive means no such curve, though single readings can be large; an effect the other way counts as inactive or inconclusive. Potency means the concentration at half of the fitted maximal effect.

SMILES | SMN2 splice enh | FLuc counter | Rab9 promoter act | ELG1 genotox | NPC1 prom act | ELG1 repair inh
CCCc1cc(=O)[nH]c(SCC(=O)c2[nH]c(C)c(C(=O)OCC)c2C)n1 | -24% | 2% | 0% | 0% | 1% | 6%
COc1cccc(/C=N/NC(=O)CN(C)S(=O)(=O)c2ccccc2)c1OC | / | 21µM* | 19% | 8% | 19% | ?
Cc1ccc2ncc(C(=O)NC(C)c3ccccc3)c(=O)n2c1 (stereo not drawn) | 3% | 4% | / | / | / | /
CC1=CC(C)C(C[N+]2(C)CCCCC2)C(C)C1 (stereo not drawn) | / | 0% | -9% | -3% | -1% | -4%
CCN(C[C@H]1N[C@@](Cc2ccccc2)(C(=O)OC)[C@H]2C(=O)N(Cc3ccccc3)C(=O)[C@@H]12)S(=O)(=O)c1ccc(C(F)(F)F)cc1 | / | / | / | 0% | / | -19%
Cc1ccc(N/N=C(\Cc2nc3ccccc3[nH]2)c2ccccc2)cc1 | ? | ? | -12% | ? | -22% | ?
COc1ccc(N=c2oc3ccccc3cc2C(=O)Nc2ccccn2)cc1OC | 10% | 24µM* | ? | ? | ? | ?
COc1cc(OC)c(OC)cc1/C=C1\CCC(C2CCCC2)C1=O (stereo not drawn) | -24% | -13% | 1% | -14% | -2% | 7.3µM*
COc1ccc(C(=O)Cc2ccc(OC)c(OC)c2)cc1 | -7% | ? | 21% | ? | ? | ?
COc1ccc2nc3ccccc3nc2c1N | / | 4.8µM* | 3.2µM* | 18µM* | 2.2µM* | ?
O=C(NCc1ccccn1)C(=O)Nc1ccccc1 | 18µM* | ? | ? | ? | ? | ?
CC(C)(C)c1ccc(-c2nnc(NC(=O)c3ccccc3)s2)cc1 | 2% | 1.7µM* | ? | 3% | ? | ?
N#CCCn1c(=O)c(-c2ccc(F)cc2)nc2cnc(Oc3ccccc3)nc21 | -12% | / | / | / | / | /
O=C(Nc1ccccc1)c1cccc(N2CCCC2=O)c1 | ? | ? | ? | 10µM* | ? | ?
CCOc1ccc(OCC)c(Nc2cc(C)nc3nc(-c4ccco4)nn23)c1 | / | -4% | / | / | / | /
O=C1c2cccc3cccc(c23)C(=O)N1CC1CCN(CC(O)COc2ccc3ccccc3c2)CC1 (stereo not drawn) | 10% | 12µM* | 0% | 8% | ? | ?
COc1cc(OC)c(NC(=O)c2c(C)oc3nc(C)nc(N4CCOCC4)c23)cc1Cl | / | -2% | / | / | / | /
FC(F)(F)c1cccc(N2CCN(C(=S)NCC3CCCO3)CC2)c1 (stereo not drawn) | -69% | -4% | -9% | -3% | -8% | 21µM*
Cn1ccc(NC(=O)c2ccc(Cl)cc2)n1 | / | ? | 19% | ? | 4% | ?
CCOc1ccc(S(=O)(=O)NCc2ccc3c(c2)CCN3C(=O)c2ccc(C)cc2)cc1 | / | -2% | / | / | / | /
COC(=O)c1ccsc1NC(=O)CN1CCN(Cc2ccc3c(c2)OCO3)CC1 | 0% | -1% | 4% | -9% | -3% | 5.2µM*
Nn1c(-c2ccccc2Cl)nnc1-c1ccccc1Cl | ? | 0.95µM* | 4µM* | ? | 3.5µM* | ?
Clc1ccccc1CSc1snnc1-c1ccccc1 | -10% | 21µM* | 29% | ? | 22% | ?
CCOc1ccc2nc(N3C(=O)/C(=C/c4ccc(Cl)cc4)NC3=S)sc2c1 | 6% | 9.5µM* | 3% | 0% | 13% | 13%
COc1ccccc1N(CC(=O)NCCSCc1ccc(C)cc1)S(=O)(=O)c1ccccc1 | / | -1% | -2% | -17% | -2% | 16µM*
SMILES | SMN2 splice enh | FLuc counter | Rab9 promoter act | ELG1 genotox | NPC1 prom act | ELG1 repair inh
COc1ccc(/C(N)=N/OC(=O)COc2ccccc2Cl)cc1 | ? | 21µM* | 11% | ? | 7% | ?
CC(C)Cn1c(/C=C/c2ccccc2)nc2ccccc21 | / | 4.8µM* | 2.8µM* | 4% | ? | ?
O=C(Oc1ccc2c(c1)C(=O)c1ccccc1CO2)c1ccccc1 | -7% | 21µM* | 14% | ? | 1% | ?
COc1ccccc1/C=C/c1nc(C#N)c(NCc2ccccc2)o1 | 3% | ? | / | / | / | /
Cc1cnc(C(=O)OCC(=O)Nc2ccc(OCc3ccccc3)cc2)cn1 | / | ? | 2.5µM* | ? | 2.8µM* | ?
COc1ccc(C(=O)N/N=C/c2ccc(N3CCOCC3)s2)cc1OC | / | -13% | -7% | -1% | -3% | -2%
Cn1nnc(NC(=S)NC(=O)c2cc3ccccc3o2)n1 | / | ? | 10% | 1% | 3% | 18%
COc1ccc2cc(C(=O)N(C)CC(=O)Nc3ccccc3Br)ccc2c1 | / | 21µM* | 26% | 1% | 11% | ?
Cn1c(-c2ccccc2)cnc1SCC(=O)N1CCCc2ccccc21 | -14%[1.84 µM] | ? | 2% | 1% | 3% | 7%
CCC(=O)N1CCc2cc(Br)cc(S(=O)(=O)CCC(=O)NCCc3cccc(C)c3)c21 | / | -9% | / | / | / | /
CCn1c(C(=O)NCc2ccc(C)cc2)cc2sc(Cl)cc21 | 1% | -19% | / | / | / | /
COc1cccc2sc(Nc3nc4ccc(NC(C)=O)cc4s3)nc12 | -14% | ? | 0% | -13% | 7% | ?
CCOc1ccc(C(=O)N2CCC(c3ccncc3)CC2)cc1 | / | 1% | / | / | / | /
Cc1cc(C)cc(NC(=O)N2CCC(N3CCCCC3)CC2)c1 | 22% | -1% | / | / | / | /
C=CCn1c(SCC(=O)Nc2cccnc2Cl)nnc1-c1ccc(C(C)(C)C)cc1 | / | 21µM* | 3% | -3% | -2% | ?
Cc1cc(C(=O)OC2CCOC2=O)c2ccccc2n1 (stereo not drawn) | -11% | 1% | -1% | -1% | 2% | ?
Fc1ccccc1N1CCN(c2c3c(nc4nncn24)CCC3)CC1 | 1% | 5% | / | / | / | /
Cn1cc(/C=C(\C#N)C(=O)Nc2ccccc2O)c2ccccc21 | / | ? | ? | -11% | 27% | 8.2µM*
Cc1ccc(C)c(NC(=O)CSc2ncc(S(=O)(=O)c3ccc(C)c(Cl)c3)c(=O)[nH]2)c1 | / | 11µM* | / | / | / | /
